# Measured values published in PubChem BioAssay AID1672 (Johns Hopkins Ion Channel Center, 2009).
# Hit rate of the full screen: of about 310,000 compounds, about 2,600 (0.84%) were called active. This is one part of a sample in which actives are shown more often than they occur.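 Rule for the calls: active = fluorescence ratio B-score at or below minus 3 SD of library scores, with starting-brightness B-score within 2 SD (cut at about -4.2 in these data); inactive = the rest.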
# Target: Inward rectifier potassium channel 2 (Mus musculus) (UniProt P35561)
# Sequence (P35561 whole entry, looked up): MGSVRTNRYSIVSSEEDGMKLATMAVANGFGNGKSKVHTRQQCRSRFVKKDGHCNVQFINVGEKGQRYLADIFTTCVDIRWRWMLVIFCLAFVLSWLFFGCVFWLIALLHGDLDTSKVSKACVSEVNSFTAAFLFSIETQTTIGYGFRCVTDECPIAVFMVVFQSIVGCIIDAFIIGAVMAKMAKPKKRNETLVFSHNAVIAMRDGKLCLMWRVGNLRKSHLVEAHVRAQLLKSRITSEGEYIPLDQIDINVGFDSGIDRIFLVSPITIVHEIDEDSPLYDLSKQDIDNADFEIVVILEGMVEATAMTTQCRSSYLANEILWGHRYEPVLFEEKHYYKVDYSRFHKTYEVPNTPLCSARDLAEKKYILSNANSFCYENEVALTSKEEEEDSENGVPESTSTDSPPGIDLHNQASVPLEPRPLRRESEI
# Test: blocks the mouse Kir2.1 inward-rectifier potassium channel (AID 1672);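 note: channel flux triggered by added potassium and thallium sulfate stimulus; B-score of peak minus minimum fluorescence over baseline after thallium stimulus; more negative B-score means stronger Kir2.1 block with less thallium influx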
# Settings: HEK293-Kir2.1, FluxOR thallium flux fluorescence; at 10 µM; stronger effect = lower value
row,Structure (SMILES),B-score
1,COc1ccccc1CCNC(=O)C(=O)NCCC1CCCCN1S(=O)(=O)c1cccs1 (stereo not drawn),-1.17 (inactive)
2,COc1ccc2oc(C(=O)OCC(=O)N(CC(C)C)c3c(N)n(Cc4ccccc4)c(=O)[nH]c3=O)c(C)c2c1,0.5 (inactive)
3,O=C(Oc1ccc(-c2nnco2)cc1)c1ccc(F)c(S(=O)(=O)N2CCOCC2)c1,0.69 (inactive)
4,CN(c1ccc(OCC(=O)O)cc1)S(=O)(=O)c1ccc2ccccc2c1,-1.8 (inactive)
5,COc1ccc(NC(=O)CSc2nnc(-c3cccs3)n2Cc2ccco2)cc1OC,0.49 (inactive)
6,COc1ccccc1OCC(=O)Nc1ccccc1C(=O)NC1CC1,-0.05 (inactive)
7,Cc1ccc(C(=O)NC2CCCC(C)C2C)cc1S(=O)(=O)N1CCCCC1 (stereo not drawn),-1.83 (inactive)
8,CCCCOc1ccc(CSC(=N)N)cc1[N+](=O)[O-],-5.22 (active)
9,COCC(C)NCc1cc(Br)ccc1OC (stereo not drawn),1.7 (inactive)
10,COc1cccc(CN(C)CC(O)COC(c2ccccc2)c2ccccc2C)c1 (stereo not drawn),-9.28 (active)
11,O=C(Nc1ccccc1Cl)Nn1cnnc1,1.92 (inactive)
12,COc1ccccc1-c1nc(SC)n[nH]1,0.18 (inactive)
13,CC(NCc1ccccc1OC1CCCC1)c1ccccc1 (stereo not drawn),-12.7 (active)
14,O=C(COC(=O)c1ccc(F)cc1)Nc1nc2ccc([N+](=O)[O-])cc2s1,-0.31 (inactive)
15,CC(C)(C)NCC(O)COc1cccc2[nH]c(=O)[nH]c12 (stereo not drawn),1.46 (inactive)
16,CC(C)CN(C(=O)c1ccc2c(c1)OCO2)C1CCS(=O)(=O)C1 (stereo not drawn),-2.25 (inactive)
17,COc1ccc(C#Cc2c(-c3ccc(OC)cc3)oc3ccc(-c4ccc5c(c4)OCO5)cc23)cc1,0.43 (inactive)
18,COc1ccccc1N1CCN(c2nc(C)cc(=O)[nH]2)CC1,0.62 (inactive)
19,COc1ccccc1CN1CCN(C(c2ccccc2)c2ccccc2)CC1,-0.07 (inactive)
20,COc1cc(/C=N/O)cc(Br)c1OCc1cccc(Cl)c1,-0.84 (inactive)
21,COc1ccc(OC)c(NC(=S)N2CCc3ccccc3C2)c1,0.14 (inactive)
22,O=C(NCCc1c[nH]c2ccccc12)C1CCN(Cc2ccc(Br)cc2)CC1,-5.88 (active)
23,CN(C)S(=O)(=O)c1cccc(C(=O)OCC(=O)N2CCCC2=O)c1,0.88 (inactive)
24,O=C(CN1C(=O)c2ccccc2C1=O)NCc1ccc(C(=O)O)cc1,-0.03 (inactive)
25,Cc1nc2ccc(C(=O)N(C)CC3CCCN(CCc4ccc(Cl)cc4)C3)cc2[nH]1 (stereo not drawn),-1.32 (inactive)
26,COc1ccccc1OCCCCCCN1CCN(C)CC1,1 (inactive)
27,COc1ccccc1CN(C)C(=O)C1(c2ccc(Cl)cc2)CC1,-7.43 (active)
28,COc1ccccc1CCC(=O)OCC(=O)N1CCN(S(=O)(=O)c2ccc(C)cc2C)CC1,-0.28 (inactive)
